This note sets out measurements from ChEMBL document CHEMBL2218924, “A broad activity screen in support of a chemogenomic map for kinase signalling research and drug discovery” (Biochem J, 2013).

For assay [1], the target named is Platelet-derived growth factor receptor alpha (Homo sapiens) (UniProt P16234). To be noted: at 1 µM.
Assay [2] shares this target. To be noted: at 10 µM.
The target of assay [3] is Platelet-derived growth factor receptor beta (Homo sapiens) (UniProt P09619). To be noted: at 1 µM.
For assay [4] the target is unchanged. To be noted: at 10 µM.
The target of assay [5] is T1, 3-phosphoinositide-dependent protein kinase 1 (Homo sapiens) (UniProt O15530).
T1 sequence (whole entry): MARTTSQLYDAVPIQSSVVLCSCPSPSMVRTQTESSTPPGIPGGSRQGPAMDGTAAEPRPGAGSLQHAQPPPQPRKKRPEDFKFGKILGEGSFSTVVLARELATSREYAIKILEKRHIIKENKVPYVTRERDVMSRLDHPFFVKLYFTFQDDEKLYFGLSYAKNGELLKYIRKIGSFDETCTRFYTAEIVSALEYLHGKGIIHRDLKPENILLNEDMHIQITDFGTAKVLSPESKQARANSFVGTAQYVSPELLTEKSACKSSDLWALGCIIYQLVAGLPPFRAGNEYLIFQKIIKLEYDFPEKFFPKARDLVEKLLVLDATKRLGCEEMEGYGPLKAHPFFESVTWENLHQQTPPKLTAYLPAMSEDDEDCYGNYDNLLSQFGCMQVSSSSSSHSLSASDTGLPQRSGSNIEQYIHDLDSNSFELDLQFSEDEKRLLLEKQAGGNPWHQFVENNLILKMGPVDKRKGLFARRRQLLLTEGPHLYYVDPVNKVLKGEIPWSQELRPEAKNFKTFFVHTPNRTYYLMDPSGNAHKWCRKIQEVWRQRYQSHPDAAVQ
To be noted: at 1 µM.

The target in assay [6] is T1, 3-phosphoinositide-dependent protein kinase 1 (Homo sapiens). To be noted: at 10 µM.
Assay [7] addresses cAMP-dependent protein kinase catalytic subunit alpha (Homo sapiens) (UniProt P17612). To be noted: at 1 µM.
Assay [8] has the same target. To be noted: at 10 µM.
Assay [9] addresses RAC-gamma serine/threonine-protein kinase (Homo sapiens) (UniProt Q9Y243). To be noted: at 1 µM.
The target is the same in assay [10]. To be noted: at 10 µM.

The term residual activity denotes the signal under treatment as a percentage of the control signal.

Platelet-derived growth factor receptor beta (Homo sapiens), sequence (P09619 whole entry): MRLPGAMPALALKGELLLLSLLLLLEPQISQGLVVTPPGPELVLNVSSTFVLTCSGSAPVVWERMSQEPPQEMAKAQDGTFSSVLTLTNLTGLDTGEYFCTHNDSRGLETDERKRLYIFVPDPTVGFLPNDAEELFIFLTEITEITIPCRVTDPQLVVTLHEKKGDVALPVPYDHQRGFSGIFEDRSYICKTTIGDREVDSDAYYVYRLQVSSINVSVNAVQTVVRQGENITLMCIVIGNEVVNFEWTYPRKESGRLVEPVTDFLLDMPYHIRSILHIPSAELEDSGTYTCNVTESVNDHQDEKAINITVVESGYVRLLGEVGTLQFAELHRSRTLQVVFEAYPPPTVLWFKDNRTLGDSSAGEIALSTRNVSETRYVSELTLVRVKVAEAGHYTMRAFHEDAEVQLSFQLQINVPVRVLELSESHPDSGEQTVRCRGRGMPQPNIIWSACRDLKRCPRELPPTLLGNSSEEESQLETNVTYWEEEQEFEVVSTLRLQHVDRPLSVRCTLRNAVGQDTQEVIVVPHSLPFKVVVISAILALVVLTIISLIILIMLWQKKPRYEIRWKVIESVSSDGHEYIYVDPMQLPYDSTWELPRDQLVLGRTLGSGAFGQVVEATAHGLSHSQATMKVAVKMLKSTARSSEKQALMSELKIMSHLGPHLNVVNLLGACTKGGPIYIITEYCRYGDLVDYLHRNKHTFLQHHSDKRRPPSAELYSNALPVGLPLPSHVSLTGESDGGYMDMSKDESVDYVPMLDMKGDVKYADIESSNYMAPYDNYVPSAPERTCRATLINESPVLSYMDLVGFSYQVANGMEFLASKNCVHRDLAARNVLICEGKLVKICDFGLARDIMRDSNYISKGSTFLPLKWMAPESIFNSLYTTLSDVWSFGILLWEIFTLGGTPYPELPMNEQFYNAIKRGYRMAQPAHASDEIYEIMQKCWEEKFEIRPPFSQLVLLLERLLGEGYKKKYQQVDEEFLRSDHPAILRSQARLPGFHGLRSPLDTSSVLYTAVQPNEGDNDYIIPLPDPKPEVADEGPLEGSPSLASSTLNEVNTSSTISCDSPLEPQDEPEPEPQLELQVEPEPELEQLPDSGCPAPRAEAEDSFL
Platelet-derived growth factor receptor alpha (Homo sapiens), sequence (P16234 whole entry): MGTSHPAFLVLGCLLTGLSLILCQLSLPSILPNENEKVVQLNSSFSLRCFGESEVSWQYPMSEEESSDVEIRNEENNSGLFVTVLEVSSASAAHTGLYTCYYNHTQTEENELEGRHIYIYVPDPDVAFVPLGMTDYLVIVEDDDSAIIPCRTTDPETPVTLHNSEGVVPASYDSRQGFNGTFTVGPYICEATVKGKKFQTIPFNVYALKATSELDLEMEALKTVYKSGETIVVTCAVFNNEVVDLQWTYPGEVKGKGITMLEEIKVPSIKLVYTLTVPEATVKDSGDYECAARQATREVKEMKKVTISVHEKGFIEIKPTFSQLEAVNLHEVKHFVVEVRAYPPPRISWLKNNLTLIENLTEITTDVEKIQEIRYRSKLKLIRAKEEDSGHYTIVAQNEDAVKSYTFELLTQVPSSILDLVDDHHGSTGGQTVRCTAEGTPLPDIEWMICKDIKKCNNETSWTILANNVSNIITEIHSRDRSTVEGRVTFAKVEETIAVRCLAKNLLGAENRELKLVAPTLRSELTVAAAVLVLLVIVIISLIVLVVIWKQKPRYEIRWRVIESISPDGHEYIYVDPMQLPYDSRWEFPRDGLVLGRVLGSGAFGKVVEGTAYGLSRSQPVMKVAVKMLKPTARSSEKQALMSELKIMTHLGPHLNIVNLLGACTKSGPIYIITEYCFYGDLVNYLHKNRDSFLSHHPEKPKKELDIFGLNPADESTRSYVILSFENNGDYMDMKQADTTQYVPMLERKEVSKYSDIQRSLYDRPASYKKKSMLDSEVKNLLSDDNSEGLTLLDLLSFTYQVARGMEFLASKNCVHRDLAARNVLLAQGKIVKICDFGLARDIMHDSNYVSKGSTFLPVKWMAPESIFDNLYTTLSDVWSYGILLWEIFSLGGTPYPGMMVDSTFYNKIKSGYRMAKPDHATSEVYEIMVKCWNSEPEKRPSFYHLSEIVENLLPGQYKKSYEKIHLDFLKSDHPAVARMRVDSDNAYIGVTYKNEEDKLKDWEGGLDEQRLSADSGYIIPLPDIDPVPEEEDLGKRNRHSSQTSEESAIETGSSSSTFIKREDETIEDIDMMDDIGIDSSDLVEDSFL
RAC-gamma serine/threonine-protein kinase (Homo sapiens), sequence (Q9Y243 whole entry): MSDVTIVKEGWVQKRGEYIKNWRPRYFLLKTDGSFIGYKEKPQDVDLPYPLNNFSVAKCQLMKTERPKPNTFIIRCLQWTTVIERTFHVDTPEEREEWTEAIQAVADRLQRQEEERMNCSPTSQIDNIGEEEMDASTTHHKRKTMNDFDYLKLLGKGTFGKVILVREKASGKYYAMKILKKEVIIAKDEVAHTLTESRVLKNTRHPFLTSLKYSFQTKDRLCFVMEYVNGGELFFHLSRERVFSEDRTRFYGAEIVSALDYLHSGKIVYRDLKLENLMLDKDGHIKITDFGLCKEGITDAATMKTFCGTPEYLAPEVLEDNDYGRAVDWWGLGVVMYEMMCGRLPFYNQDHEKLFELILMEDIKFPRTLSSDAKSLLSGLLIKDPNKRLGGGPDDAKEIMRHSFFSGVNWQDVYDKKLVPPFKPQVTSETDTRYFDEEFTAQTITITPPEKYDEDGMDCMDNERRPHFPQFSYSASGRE

Turning to `O=C(Nc1cccc(Nc2cc(Nc3cccc(C(F)(F)F)c3)ncn2)c1)C1CC1`, the residual activity in [1] was found to be 110%; in assay [2], 109%; in assay [3], 98%; in assay [4], 93%; in [5], 93%; in assay [6], 87%. Also, the residual activity was determined as 103% in [7], 112% in assay [8], 90% in assay [9] and 96% in assay [10].

As to `O=C1c2ccccc2-[n+]2ccc3c([nH]c4ccccc43)c21`, the residual activity in [1] is 107%; in [2], 103%; in assay [3], 110%; in assay [4], 102%; in [5], 100%; in assay [6], 102%. Further, the residual activity was found to be 94% in assay [7], 98% in assay [8], 112% in [9] and 87% in [10].

With `CN(C)CCCn1cc(C2=C(c3c[nH]c4ccccc34)C(=O)NC2=O)c2ccccc21`, the residual activity in assay [1] was found to be 121%; in [2], 78%; in assay [3], 106%; in assay [4] it was 65%; in assay [5], 63%; in assay [6] it was 15%. The residual activity in assay [7] worked out at 60%; in [8], 20%; in [9], 30%; in assay [10], 7%.

As to `CO[C@H]1[C@@H](OC)C[C@H](C)[C@@H](OC)C2=CC(=O)C=C(NC(=O)/C(C)=C/C=C/[C@H](OC)[C@@H](OC(N)=O)/C(C)=C/[C@@H]1C)C2=O`, the residual activity in assay [1] is 114%; in [2] it was 107%; in [3] it was 108%; in assay [4], 80%; in [5], 112%; in assay [6] it was 96%. For the same molecule, the residual activity worked out at 79% in assay [7], 70% in assay [8], 94% in assay [9] and 75% in assay [10].

Turning to `N#C/C(=C(\N)Sc1ccc(N)cc1)c1ccccc1C(F)(F)F`, the residual activity came out at 112% in assay [1]; 113% in assay [2]; 98% in assay [3]; 102% in [4]; 98% in assay [5]; 87% in [6]. Moreover, the residual activity in assay [7] stood at 79%; in [8], 80%; in assay [9] it was 96%; in assay [10] it was 86%.

`Cn1cc(/C=C2\C(=O)Nc3ccc(S(N)(=O)=O)cc32)c2ccccc21`: the residual activity in [1] amounted to 77%; in [2] it was 33%; in assay [3] it was 98%; in assay [4], 51%; in assay [5], 76%; in [6], 32%. In addition, the residual activity in [7] is 93%; in assay [8] it was 57%; in [9] it was 88%; in assay [10], 81%.

Regarding `CC(C)n1cnc2c(NCc3ccccc3)nc(NCCCO)nc21`, the residual activity in assay [1] was 105%; in [2], 107%; in assay [3], 98%; in assay [4] it was 94%; in assay [5], 107%; in [6] it was 104%. In addition, the residual activity in [7] worked out at 98%; in [8], 99%; in assay [9], 104%; in assay [10], 90%.

Regarding `COc1cc2ncnc(Nc3ccc(O)c(Br)c3)c2cc1OC`, the residual activity was determined as 103% in assay [1]; 78% in [2]; 105% in assay [3]; 83% in [4]; 97% in [5]; 76% in [6]. Besides, the residual activity in [7] was 88%; in assay [8], 90%; in [9], 101%; in assay [10] it was 80%.

Take `O=[N+]([O-])c1ccc(-c2nc(-c3ccc(F)cc3)c(-c3ccncc3)[nH]2)cc1`: the residual activity in assay [1] worked out at 114%; in assay [2] it was 114%; in assay [3] it was 103%; in assay [4], 111%; in assay [5] it was 117%; in assay [6] it was 100%. Further, the residual activity in [7] came to 97%; in assay [8], 82%; in assay [9], 98%; in [10] it was 75%.

`Nc1nc(Nc2ccc(S(N)(=O)=O)cc2)nn1C(=S)Nc1c(F)cccc1F`: the residual activity in assay [1] was 82%; in [2], 39%; in [3], 83%; in [4], 24%; in [5] it was 3%; in [6] it was 0%. The residual activity in assay [7] stood at 53%; in [8] it was 16%.

`Cc1nc(-c2ccccc2)c(-c2ccncc2)o1`: the residual activity in assay [1] is 89%; in assay [2] it was 83%; in [3], 99%; in [4], 92%; in assay [5], 114%; in assay [6], 102%. Besides, the residual activity came to 94% in assay [7], 85% in assay [8], 118% in [9] and 88% in assay [10].

As to `NC(=O)c1ccc2[nH]c(-c3ccc(Oc4ccc(Cl)cc4)cc3)nc2c1`, the residual activity came to 115% in assay [1]; 121% in assay [2]; 107% in assay [3]; 128% in [4]; 105% in assay [5]; 107% in assay [6]. The residual activity in assay [7] came out at 106%; in assay [8], 129%; in assay [9] it was 106%; in assay [10], 103%.

As for `Nc1cccc(-c2cc3c(Oc4cccc(O)c4)ncnc3[nH]2)c1`, the residual activity turned out to be 48% in assay [1]; 10% in [2]; 48% in assay [3]; 8% in assay [4]; 92% in assay [5]; 40% in assay [6]. Also, the residual activity in [7] was found to be 94%; in assay [8], 85%.

Consider `Nc1ccc2ncnc(NCCc3ccc(Oc4ccccc4)cc3)c2c1`, for which the residual activity in assay [1] was 87%; in assay [2], 43%; in assay [3] it was 97%; in assay [4], 95%; in [5], 104%; in assay [6], 109%. In addition, the residual activity in assay [7] was 103%; in assay [8], 124%; in assay [9] it was 99%; in assay [10], 76%.

For `N#Cc1cnc2cnc(NCc3cccnc3)cc2c1Nc1ccc(F)c(Cl)c1`, the residual activity in assay [1] is 97%; in assay [2], 54%; in assay [3], 119%; in assay [4], 88%; in [5], 45%; in assay [6] it was 41%. For the same molecule, the figures for the residual activity in assay [7] and in assay [8] were 5% and 1%, respectively.

In the case of `Nc1n[nH]c2nnc(-c3c(-c4ccccc4)nn4ccccc34)cc12`, the residual activity in assay [1] was 105%; in assay [2], 100%; in assay [3], 97%; in assay [4], 99%; in assay [5], 102%; in assay [6] it was 94%. In addition, the residual activity in assay [7] came out at 97%; in [8], 77%; in [9], 99%; in assay [10], 82%.
